Some test systems named below: NCI-H23 lung; NCI-H226 lung; NCI-H322M lung; HOP-62 NSCLC; NCI-H460 lung; HOP-92 NSCLC; NCI-H522 lung; A549/ATCC NSCLC; 786-0 renal; COLO 205 colon.
Common to all, as to test: NCI-60 one-dose screen, 48 h (100 = growth as untreated, 0 = no growth, -100 = all killed)
What all share (conditions): 10 µM unless noted

This is part of a sample that, as a whole, favours compounds with a hit. Of some 83,000 tested, about 20% had one in any assay.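 Method: cells in 96-well plates; compound added at one concentration; 48 h incubation; percent growth measured; values under 10 scored active.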 Unmarked numbers belong to inactive results. Active and inactive are the calls of the source.

Regarding `COc1ccc(C(=O)c2nc3ccccc3n2CC(=O)c2ccc(Cl)cc2)cc1`, the growth in the test on NCI-H23 lung was 30.9%; in the test with NCI-H226 lung it was 37.5%; in the test on NCI-H322M lung, 84.8%; in the test with HOP-62 NSCLC, 42.4%; in the test on NCI-H460 lung, 68.7%; in the test on HOP-92 NSCLC, 54.4%. For the same compound, the growth was -22.3% (active) in the test on NCI-H522 lung, 81.4% in the test with A549/ATCC NSCLC, 34.7% with 786-0 renal and 111% in the test with COLO 205 colon.

Take `NS(=O)(=O)c1ccc(Cn2c(SCC(=O)N/N=C/c3ccccc3O)nc3ccccc3c2=O)cc1`: the growth is 63.2% in the test with NCI-H23 lung; 57% in the test with NCI-H226 lung; 46.8% with NCI-H322M lung; 35.5% with HOP-62 NSCLC; 49.1% in the test on NCI-H460 lung; 54% with HOP-92 NSCLC. The growth with NCI-H522 lung was -1.28% (active); in the test with A549/ATCC NSCLC, 69.4%; in the test on 786-0 renal, 71.1%; with COLO 205 colon, 29.1%.

Regarding `CCCCNC(=O)Oc1ccc(/C(=C(\C)c2ccccc2)c2ccc(OCCN3CCCCC3)cc2)cc1`, the growth in the test with NCI-H23 lung is 67.9%; with NCI-H226 lung it was 86.8%; with NCI-H322M lung, 75.3%; with HOP-62 NSCLC it was 77.9%; with NCI-H460 lung, 40.5%; with HOP-92 NSCLC, 68.1%. In addition, the growth with NCI-H522 lung is 73.1%; in the test on A549/ATCC NSCLC, 57.8%; in the test with 786-0 renal it was 27.1%; in the test with COLO 205 colon it was 14.3%.

`COc1cc2oc(-c3cccc(C(=O)Nc4ccc(Br)cc4)c3)cc(=O)c2c(OC)c1OC`: the growth with NCI-H23 lung is 77.7%; in the test on NCI-H226 lung, 10.7%; with NCI-H322M lung, 62.4%; in the test with HOP-62 NSCLC it was 58%; in the test with NCI-H460 lung, 36.2%; in the test on HOP-92 NSCLC, 50.9%. The growth in the test on NCI-H522 lung was 60.9%; with A549/ATCC NSCLC it was 52.3%; in the test with 786-0 renal, 67.4%; in the test with COLO 205 colon, 54.4%.

Regarding `NC(=NCCCOc1ccc(F)cc1)Nc1ccc(I)cc1`, the growth in the test on NCI-H23 lung was 65.5%; in the test on NCI-H226 lung it was 93.7%; in the test on NCI-H322M lung, 88%; in the test with HOP-62 NSCLC it was 80.4%; in the test with NCI-H460 lung it was 81.8%; in the test on HOP-92 NSCLC, 69.8%. The growth in the test with NCI-H522 lung was 56.9%; in the test with A549/ATCC NSCLC it was 70.4%; in the test with 786-0 renal, 72.9%; in the test with COLO 205 colon it was -66.8% (active).

Regarding `CCCCCCOc1ccc(/C=N/Nc2cc(C)nc3ccc(Cl)cc23)cc1`, the growth with NCI-H23 lung is 68.3%; with NCI-H226 lung it was 87.8%; in the test on NCI-H322M lung, 14.6%; in the test with HOP-62 NSCLC, -51.6% (active); with NCI-H460 lung, -80% (active); in the test with HOP-92 NSCLC it was 69.5%. The growth with NCI-H522 lung was -42.9% (active); in the test on A549/ATCC NSCLC, -43.1% (active); in the test on 786-0 renal it was -82.2% (active); in the test with COLO 205 colon it was -48.4% (active).

On to `CCCOC(=O)N[C@H]1CCc2c(Cl)c(OC)c(OC)c(OC)c2-c2ccc(SC)c(=O)cc21`, for which the growth was 26.8% in the test on NCI-H23 lung; 6.58% (active) with NCI-H226 lung; 31.8% with NCI-H322M lung; 40.5% with HOP-62 NSCLC; 1.99% (active) with NCI-H460 lung; -2.58% (active) in the test with HOP-92 NSCLC. In addition, the growth in the test with NCI-H522 lung was 12.3%; in the test on A549/ATCC NSCLC, 22.8%; in the test on 786-0 renal, 4.31% (active); in the test with COLO 205 colon, 0.25% (active).

Take `c1ccc(-c2cn3c(ccc4ccccc43)n2)cc1`: the growth in the test with NCI-H23 lung was 70.5%; with NCI-H226 lung, 79%; with NCI-H322M lung, 77.5%; with HOP-62 NSCLC, 68.4%; with NCI-H460 lung, 20.6%; in the test on HOP-92 NSCLC, 65.6%. Further, the growth in the test on NCI-H522 lung was 44.5%; with A549/ATCC NSCLC, 47.1%; in the test on 786-0 renal, 81.7%; with COLO 205 colon it was 41.9%.

Consider `C[C@H]1[C@H](C)CC[C@]2(C(=O)NCC#CCN3CCN(C)CC3)CC[C@]3(C)C(=CC[C@@H]4[C@@]5(C)Cc6c([nH]c7ccccc67)C(C)(C)[C@@H]5CC[C@]43C)[C@H]12`, for which the growth in the test with NCI-H23 lung was 100%; in the test with NCI-H226 lung, 100%; in the test on NCI-H322M lung, 92.8%; in the test on HOP-62 NSCLC, 93.1%; with NCI-H460 lung it was 3.53% (active); in the test with HOP-92 NSCLC it was 63.8%. In addition, the growth in the test with NCI-H522 lung was 82.6%; in the test with A549/ATCC NSCLC, 69.7%; with 786-0 renal it was 66.9%; in the test on COLO 205 colon, 53.1%.

Regarding `CC1(C)c2[nH]c3ccccc3c2C[C@]2(C)[C@H]3C(=O)C=C4[C@@H]5C[C@@](C)(C(N)=O)CC[C@]5(C)CC[C@@]4(C)[C@]3(C)CC[C@@H]12`, the growth in the test on NCI-H23 lung is 72.5%; in the test with NCI-H226 lung it was 73.2%; with NCI-H322M lung, 66.4%; with HOP-62 NSCLC, 85.3%; in the test on NCI-H460 lung, 69.4%; with HOP-92 NSCLC, 55.4%. The growth in the test with NCI-H522 lung is 68.7%; in the test with A549/ATCC NSCLC, 65.8%; in the test on 786-0 renal it was 75%; with COLO 205 colon, 46.7%.

Take `CCOC(=O)Nc1ccc(-c2ccc3c(c2)NC(=O)/C3=C\c2ccc[nH]2)cc1`: the growth in the test with NCI-H23 lung was 47.3%; in the test on NCI-H226 lung, 68%; in the test with NCI-H322M lung it was 63.1%; with HOP-62 NSCLC, 91.9%; with NCI-H460 lung, 37.1%; in the test with HOP-92 NSCLC it was 102%. Further, the growth is 97.8% in the test on NCI-H522 lung, 103% in the test on A549/ATCC NSCLC, 108% in the test on 786-0 renal and 125% in the test on COLO 205 colon.

As to `COc1cc2oc(-c3cccc(C(=O)Nc4ccc5c(c4)OCO5)c3)cc(=O)c2c(O)c1OC`, the growth with NCI-H23 lung was 72.7%; in the test with NCI-H226 lung, 78.5%; in the test with NCI-H322M lung it was 81%; in the test on HOP-62 NSCLC, 60.4%; in the test on NCI-H460 lung, 54.3%; with HOP-92 NSCLC, 73%. The growth with NCI-H522 lung is 76%; in the test with A549/ATCC NSCLC it was 74.9%; with 786-0 renal, 64.3%; in the test on COLO 205 colon, 94.8%.

In the case of `c1ccc2cc(Cn3c(-c4cccc5ccccc45)[n+](Cc4ccc5ccccc5c4)c4c5ccccc5c5ccccc5c43)ccc2c1`, the growth in the test with NCI-H23 lung is -60.8% (active); in the test on NCI-H226 lung it was -66% (active); in the test on NCI-H322M lung it was -25% (active); in the test with HOP-62 NSCLC, -85.1% (active); with NCI-H460 lung, -71.7% (active); in the test on HOP-92 NSCLC, -52.3% (active). Besides, the growth in the test with NCI-H522 lung is -64.2% (active); in the test on A549/ATCC NSCLC, -71.7% (active); in the test on 786-0 renal it was -70% (active); in the test on COLO 205 colon it was -84.9% (active).

The record behind these values is PubChem BioAssay (NCI).
